Data reported in PubChem BioAssay.

Assay: glutamate transport activators, MN-1 cells, MN-1 cell line (AID 1612);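 further: tested at 1 µM final; 0% = mean of DMSO vehicle wells on each plate; positive means more glutamate uptake than control and negative means less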
Details: MN-1 motor neuron cells, stronger effect = higher value

Compound | glutamate uptake change
C/C=C(\C)C(=O)O[C@H]1C[C@@H](OC(C)=O)[C@@]2(C(=O)OC)CO[C@@H]3C2[C@]12CO[C@](O)(C(=O)OC)[C@H]2[C@](C)(C12O[C@@]1(C)[C@H]1C[C@@H]2OC2OC=C[C@@]21O)[C@@H]3O (some centres undefined) | 12.4%
C=C1C2CC[C@H]3[C@]4(C)C[C@H](OC5OC(CO)C(OS(=O)(=O)O)C(OS(=O)(=O)O)C5OC(=O)CC(C)C)C[C@@H](C(=O)O)[C@H]4CC[C@]3(C2)[C@H]1O (some centres undefined) | 4.94%
O=C1CC2OCC=C3CN4CC[C@]56c7ccccc7N1C5[C@H]2[C@H]3CC46 (some centres undefined) | -17.6%
CO[C@H]1[C@H](O)[C@H](O[C@H]2CC[C@]3(C)C4CC[C@]5(C)C(C6=CC(=O)OC6)CC[C@]5(O)C4CC[C@@H]3C2)O[C@@H](C)[C@@H]1O (some centres undefined) | -17.6%
C[C@@H]1CC[C@H]2[C@@H](C)C(=O)O[C@@H]3OC4(C)CC[C@@H]1[C@]32OO4 | 20.6%
C[C@H]1O[C@@H](O[C@H]2[C@@H](O)C[C@H](O[C@H]3[C@@H](O)C[C@H](O[C@H]4CC[C@]5(C)C6CC[C@]7(C)[C@@H](C8=CC(=O)OC8)CC[C@]7(O)C6CC[C@@H]5C4)O[C@@H]3C)O[C@@H]2C)C[C@H](O)[C@@H]1O (some centres undefined) | 5.63%
COc1ccc2c(c1OC)C(=O)O[C@H]2[C@H]1c2cc3c(cc2CCN1C)OCO3 | 13.5%
COc1ccc2c(c1)[C@]13CCCC[C@H]1[C@H](C2)N(C)CC3 | 6.18%
CCC(C)C(=O)O[C@H]1[C@H](O)C2C(CN3CC(C)CCC3[C@@]2(C)O)C2C[C@]34O[C@]5(O)C(OC(=O)C(C)(O)C(C)O)CC[C@@]3(C)C5C(OC(C)=O)[C@@H](OC(C)=O)C4[C@@]21O (some centres undefined) | 2.79%
CC(=O)C1=C(O)C2C3c4c[nH]c5cccc(c45)CC3C(C)(C)N2C1=O (centres undefined) | 28.8%

Assay: GFP-Q80 aggregate reduction, neuronal-like cells, cell-based, NGF-treated PC12, GFPQ80 (AID 1614);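 further: lower means fewer inclusions and 0 means no inclusions at all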
Details: PC12 NGF-treated GFP-polyQ80 inclusion reduction

Compound | inclusion score
C/C=C(\C)C(=O)O[C@H]1C[C@@H](OC(C)=O)[C@@]2(C(=O)OC)CO[C@@H]3C2[C@]12CO[C@](O)(C(=O)OC)[C@H]2[C@](C)(C12O[C@@]1(C)[C@H]1C[C@@H]2OC2OC=C[C@@]21O)[C@@H]3O (some centres undefined) | 2
C=C1C2CC[C@H]3[C@]4(C)C[C@H](OC5OC(CO)C(OS(=O)(=O)O)C(OS(=O)(=O)O)C5OC(=O)CC(C)C)C[C@@H](C(=O)O)[C@H]4CC[C@]3(C2)[C@H]1O (some centres undefined) | 2
O=C1CC2OCC=C3CN4CC[C@]56c7ccccc7N1C5[C@H]2[C@H]3CC46 (some centres undefined) | 1
CO[C@H]1[C@H](O)[C@H](O[C@H]2CC[C@]3(C)C4CC[C@]5(C)C(C6=CC(=O)OC6)CC[C@]5(O)C4CC[C@@H]3C2)O[C@@H](C)[C@@H]1O (some centres undefined) | 2
C[C@@H]1CC[C@H]2[C@@H](C)C(=O)O[C@@H]3OC4(C)CC[C@@H]1[C@]32OO4 | 2
C[C@H]1O[C@@H](O[C@H]2[C@@H](O)C[C@H](O[C@H]3[C@@H](O)C[C@H](O[C@H]4CC[C@]5(C)C6CC[C@]7(C)[C@@H](C8=CC(=O)OC8)CC[C@]7(O)C6CC[C@@H]5C4)O[C@@H]3C)O[C@@H]2C)C[C@H](O)[C@@H]1O (some centres undefined) | 2
COc1ccc2c(c1OC)C(=O)O[C@H]2[C@H]1c2cc3c(cc2CCN1C)OCO3 | 2
COc1ccc2c(c1)[C@]13CCCC[C@H]1[C@H](C2)N(C)CC3 | 2
CCC(C)C(=O)O[C@H]1[C@H](O)C2C(CN3CC(C)CCC3[C@@]2(C)O)C2C[C@]34O[C@]5(O)C(OC(=O)C(C)(O)C(C)O)CC[C@@]3(C)C5C(OC(C)=O)[C@@H](OC(C)=O)C4[C@@]21O (some centres undefined) | 2

Assay: 75Q-TubH aggregate inhibition, S. cerevisiae, yeast (AID 1616)
Details: S. cerevisiae 75Q-TubH polyglutamine aggregation suppression; stronger effect = higher value

Compound | aggregation suppression score
C/C=C(\C)C(=O)O[C@H]1C[C@@H](OC(C)=O)[C@@]2(C(=O)OC)CO[C@@H]3C2[C@]12CO[C@](O)(C(=O)OC)[C@H]2[C@](C)(C12O[C@@]1(C)[C@H]1C[C@@H]2OC2OC=C[C@@]21O)[C@@H]3O (some centres undefined) | 1
C=C1C2CC[C@H]3[C@]4(C)C[C@H](OC5OC(CO)C(OS(=O)(=O)O)C(OS(=O)(=O)O)C5OC(=O)CC(C)C)C[C@@H](C(=O)O)[C@H]4CC[C@]3(C2)[C@H]1O (some centres undefined) | 1.68
O=C1CC2OCC=C3CN4CC[C@]56c7ccccc7N1C5[C@H]2[C@H]3CC46 (some centres undefined) | 0.688
CO[C@H]1[C@H](O)[C@H](O[C@H]2CC[C@]3(C)C4CC[C@]5(C)C(C6=CC(=O)OC6)CC[C@]5(O)C4CC[C@@H]3C2)O[C@@H](C)[C@@H]1O (some centres undefined) | 1.46
C[C@@H]1CC[C@H]2[C@@H](C)C(=O)O[C@@H]3OC4(C)CC[C@@H]1[C@]32OO4 | 0.15
C[C@H]1O[C@@H](O[C@H]2[C@@H](O)C[C@H](O[C@H]3[C@@H](O)C[C@H](O[C@H]4CC[C@]5(C)C6CC[C@]7(C)[C@@H](C8=CC(=O)OC8)CC[C@]7(O)C6CC[C@@H]5C4)O[C@@H]3C)O[C@@H]2C)C[C@H](O)[C@@H]1O (some centres undefined) | 0.858
COc1ccc2c(c1OC)C(=O)O[C@H]2[C@H]1c2cc3c(cc2CCN1C)OCO3 | 1.24
COc1ccc2c(c1)[C@]13CCCC[C@H]1[C@H](C2)N(C)CC3 | 1.29
CCC(C)C(=O)O[C@H]1[C@H](O)C2C(CN3CC(C)CCC3[C@@]2(C)O)C2C[C@]34O[C@]5(O)C(OC(=O)C(C)(O)C(C)O)CC[C@@]3(C)C5C(OC(C)=O)[C@@H](OC(C)=O)C4[C@@]21O (some centres undefined) | 1.75
CC(=O)C1=C(O)C2C3c4c[nH]c5cccc(c45)CC3C(C)(C)N2C1=O (centres undefined) | 0.0191
